The source of these data is PubChem BioAssay AID623877 (Johns Hopkins Ion Channel Center, 2012).

The whole screen tested about 340,000 compounds, of which about 1,000 (0.29%) were called active.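 How the source made its calls: active means fluorescence-ratio B-score plate-corrected deviation score at least 3 library SD below zero, with starting fluorescence score within 5 deviations; inactive means the rest.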 For the sample, actives were picked, then their nearest neighbours and some compounds at random.

The target in this experiment is Anoctamin-1 (Mus musculus) (UniProt Q8BHY3). The experiment is described as follows: TMEM16A chloride channel activators or potentiators, primary screen, cell-based, HTS (AID 623877).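 On B-score: channel opened by trigger with iodide after compound preincubation; score built on the fluorescence ratio of max minus min over baseline; more negative score means more quench and so TMEM16A activation or potentiation.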 The following applies: HEK293 TMEM16A/YFP-H148Q/I152L, iodide quench fluorescence, at 10 µM; stronger effect = lower value.
Chain of Anoctamin-1 (Mus musculus) (Q8BHY3 whole entry, looked up): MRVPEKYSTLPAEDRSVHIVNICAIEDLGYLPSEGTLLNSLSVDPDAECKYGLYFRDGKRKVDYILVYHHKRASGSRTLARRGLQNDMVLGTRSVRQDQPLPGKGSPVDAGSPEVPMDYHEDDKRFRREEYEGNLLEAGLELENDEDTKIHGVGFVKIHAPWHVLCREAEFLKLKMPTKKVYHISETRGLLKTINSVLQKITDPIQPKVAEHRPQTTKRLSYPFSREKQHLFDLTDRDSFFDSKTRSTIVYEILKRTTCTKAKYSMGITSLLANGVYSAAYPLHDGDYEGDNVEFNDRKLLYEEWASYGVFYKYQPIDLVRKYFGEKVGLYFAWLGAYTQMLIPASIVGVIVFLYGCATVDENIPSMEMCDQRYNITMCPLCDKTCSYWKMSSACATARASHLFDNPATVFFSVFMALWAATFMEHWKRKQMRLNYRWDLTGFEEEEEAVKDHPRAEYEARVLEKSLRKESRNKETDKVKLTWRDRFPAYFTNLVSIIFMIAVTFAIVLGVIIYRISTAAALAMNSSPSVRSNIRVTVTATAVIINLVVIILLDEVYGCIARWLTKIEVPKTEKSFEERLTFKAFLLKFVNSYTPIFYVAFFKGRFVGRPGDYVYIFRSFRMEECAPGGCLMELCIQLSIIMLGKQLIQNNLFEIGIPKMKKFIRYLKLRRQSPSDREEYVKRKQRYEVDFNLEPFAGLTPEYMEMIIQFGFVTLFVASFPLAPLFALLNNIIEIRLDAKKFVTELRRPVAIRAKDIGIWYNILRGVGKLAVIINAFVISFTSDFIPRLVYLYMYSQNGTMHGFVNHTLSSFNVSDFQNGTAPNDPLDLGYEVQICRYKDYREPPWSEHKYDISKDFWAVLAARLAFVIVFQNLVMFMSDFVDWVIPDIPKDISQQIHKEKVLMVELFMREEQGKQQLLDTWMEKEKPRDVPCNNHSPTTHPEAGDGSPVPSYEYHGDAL
As to `O=C(O)c1cccc2c1C(=O)N(C1CCCCC1)C2`, the B-score result is “inactive”.

Consider `Oc1c(Cl)cc(Cl)c(Cl)c1Cc1c(O)c(Cl)cc(Cl)c1Cl`, for which the B-score was -5.49 (active).

Turning to `CCC(C)n1[nH]c(=O)cc1N` (centres undefined), the B-score entry is “inactive”.

Take `NC(=O)C1CCN(C(=O)c2cn(-c3ccccc3)nc2-c2cccnc2)CC1`: the B-score result was “inactive”.

Take `Oc1cc2c(cc1O)CN(C(=S)NCCc1ccc(Cl)cc1)CCC2`: the B-score result is “inactive”.

Consider `COc1ccc(N2CCN(C(=S)Nc3ccc(S(N)(=O)=O)cc3)CC2)cc1`, for which the B-score entry is “inactive”.

As for `CCCC(C(=O)n1nc(C)cc1C)C(NS(=O)(=O)c1ccc(C)cc1)c1ccccc1` (centres undefined), the B-score is -8.83 (active).

For `CCOC(=O)c1c(CC(C)C)csc1/N=C/C1=C(O)CCCC1=O`, the B-score result is “inactive”.

On to `COc1ccc(CNC(=O)CN(Cc2ccc(Cl)cc2)S(C)(=O)=O)cc1`, for which the B-score result was “inactive”.

For `COc1ccc(S(=O)(=O)NC(C)C(=O)Nc2cccc([N+](=O)[O-])c2)cc1` (centres undefined), the B-score result was “inactive”.

For the molecule `Cc1ccc(CNC(=O)c2cccnc2Cl)cc1`, the B-score result was “inactive”.

For `Cc1cc2c(cc1C)N(C(=O)CN1C(=O)c3ccccc3C1=O)C(C)(C)c1ssc(=S)c1-2`, the B-score was -9.51 (active).

`CCC(C)NC(=O)CCCc1ccccc1` (centres undefined): the B-score entry was “inactive”.

For `CCOC(=O)CNC(=O)CN1C(=O)CCSc2ccccc21`, the B-score entry was “inactive”.

`CCc1ccc(-c2cc(C)no2)cc1S(=O)(=O)NCCc1ccc(S(N)(=O)=O)cc1`: the B-score was -4.67 (active).

Consider `COc1ccc(N(CCC(=O)NCCc2ccccc2)S(=O)(=O)c2ccc(C)cc2C)cc1`, for which the B-score entry was “inactive”.

For `CCc1cccc(NC(=O)COC(=O)C2CCN(c3ccc(C(F)(F)F)cn3)CC2)c1`, the B-score entry is “inactive”.

In the case of `O=C(COC(=O)c1ccncc1)Nc1ccc2c(c1)OCO2`, the B-score result was “inactive”.

Regarding `C#CCOCCOCCOCCNc1nc(N2CCN(C(=O)Cn3cc(CCCCN)nn3)CC2)nc(N2CCN(C(=O)[C@H](CCCCN)n3cc(CCC(=O)O)nn3)CC2)n1`, the B-score result is “inactive”.

On to `CSc1nc2sc3c(c2c(=O)[nH]1)CCc1ccccc1-3`, for which the B-score entry was “inactive”.

Turning to `COc1ccc(Cn2c(=O)cc(C)[nH]c2=S)cc1`, the B-score entry is “inactive”.

As to `COc1cc(C(=O)Nc2oc(-c3ccccc3)c(-c3ccccc3)c2C#N)cc(OC)c1OC`, the B-score result was “inactive”.

As for `CC(=O)C[C@@H](O)CC(=O)[C@H]1OC(=O)CCCCCCc2ccccc21`, the B-score was -17.5 (active).

`O=[N+]([O-])c1ccc(NS(=O)(=O)c2ccccc2)c(Cl)c1`: the B-score result is “inactive”.

With `CC(C)c1nc2oc3c(N4CCN(C)CC4)ncnc3c2c2c1CCC2`, the B-score result was “inactive”.

Consider `O=C(C[n+]1cc(Br)cc2ccccc21)c1ccc(F)cc1`, for which the B-score entry was “inactive”.

Turning to `O=C(COc1ccc(NC(=O)c2ccccc2[N+](=O)[O-])cc1)c1ccc(F)cc1`, the B-score entry is “inactive”.

Turning to `C=CCOc1cccc(C2C(C(=O)c3ccc(C)o3)=C(O)C(=O)N2c2nnc(C)s2)c1` (centres undefined), the B-score entry is “inactive”.

With `NC(=O)c1ccc(NC(=O)COC(=O)c2c3c(nc4ccccc24)/C(=C\c2ccc4c(c2)OCO4)CCC3)cc1`, the B-score was -6.02 (active).

With `C=CC(COCc1ccccc1)N(CC(=O)OC)S(=O)(=O)c1cc(Br)ccc1OC` (centres undefined), the B-score entry was “inactive”.

Consider `O=C(Nc1cccc(Cl)c1)C1CCCN(c2cnccn2)C1` (centres undefined), for which the B-score result was “inactive”.

`CC(=O)OC(C)C[N+](C)(C)C` (centres undefined): the B-score was -7.27 (active).

Take `O=C1c2ccccc2S(=O)(=O)c2cc(N3CCN(c4ccccn4)CC3)ccc21`: the B-score is -5.73 (active).

For `COc1ccc(NC(=O)CSc2nc(NS(=O)(=O)c3ccc(C)cc3)cc(=O)[nH]2)cc1`, the B-score result was “inactive”.

Turning to `O=c1[nH]c(=S)[nH]c(O)c1/C=C1\C=Nc2ccccc21`, the B-score entry was “inactive”.

Consider `Nc1ccc2[nH]c(=S)sc2c1`, for which the B-score result is “inactive”.

In the case of `O=c1oc2ccccc2c(=O)c2ccccc12`, the B-score entry is “inactive”.

For the molecule `N#Cc1c(NC(=O)CCCN2C(=O)c3ccccc3C2=O)oc(-c2ccccc2)c1-c1ccccc1`, the B-score was -21.8 (active).

For `Cc1ccccc1CSc1nnc(Cn2c(=O)sc3ccccc32)n1C`, the B-score result is “inactive”.

As to `Cc1cc(-c2ccc(C)c(S(=O)(=O)Nc3ccc(S(N)(=O)=O)cc3)c2)on1`, the B-score result was “inactive”.

`Cc1cc(C)n2nc(C(=O)NC(C)(C)C)nc2n1`: the B-score is -4.58 (active).

Consider `CN(c1ccc(OCC(=O)OCC(=O)Nc2cccc([N+](=O)[O-])c2)cc1)S(=O)(=O)c1ccc(F)cc1`, for which the B-score entry was “inactive”.

Take `C=CCSc1nnc(N2C(=O)C(O)=C(C(=O)c3ccco3)C2c2ccc(F)cc2)s1` (centres undefined): the B-score is -5.81 (active).

`CC(=O)C[C@H](O)CC(=O)[C@@H]1OC(=O)[C@@H](C)C/C=C\Cc2ccccc21`: the B-score result was “inactive”.

Take `CCCCSc1[nH]c(=O)c(C(=O)OCC)cc1C#N`: the B-score result was “inactive”.

As to `CN(C(=O)c1cccc(NC(=O)Cc2ccc(NC(=O)C3CCCN(C(=O)C4CCCC4)C3)cc2)c1)C1CCC1` (centres undefined), the B-score entry is “inactive”.

`O=C1C(=O)N(c2ccccc2)c2ccccc21`: the B-score entry was “inactive”.

As for `Cc1ccc2c(c1)-c1c(ssc1=S)C(C)(C)N2C(=O)CN1C(=O)c2ccccc2C1=O`, the B-score result is “inactive”.

In the case of `COc1ccc(C(=O)OCC(=O)NCCCc2ccccc2)cc1OC`, the B-score entry is “inactive”.

As to `CCOc1cc(C(=O)N(Cc2ccccc2)c2ccc(C)cc2)ccc1OCC(=O)N1CCOCC1`, the B-score result is “inactive”.

With `C/C(=N\NS(=O)(=O)c1cccc([N+](=O)[O-])c1)c1cc2ccccc2o1`, the B-score entry is “inactive”.

On to `O=C(c1ccc2c(c1)C(=O)N(c1ccc(Cl)cc1)C2=O)N1CCN(c2ccccn2)CC1`, for which the B-score entry was “inactive”.

For `O=C(O)C1CCN(C(=O)c2cc(F)cc3c2OCOC3)CC1`, the B-score entry is “inactive”.

Turning to `Cc1cc(C)n2nc(C(=O)N(C)C(c3ccccc3)c3ccccc3)nc2n1`, the B-score entry was “inactive”.

In the case of `O=C(c1ccc(OC2CCN(C/C=C/c3ccc(F)cc3)CC2)cc1)N1CCCCC1`, the B-score result was “inactive”.

Regarding `Cc1cccc(Oc2c([N+](=O)[O-])c(=O)n(C)c3ccccc23)c1`, the B-score result is “inactive”.

Turning to `CN(CCN1CCOCC1)Cc1nc(-c2ccc3c(c2)OCO3)no1`, the B-score is -6.61 (active).

For the molecule `CCc1ccc(NC(=O)Cn2nnc(C(=O)NCc3ccc(OC)cc3)c2N)cc1`, the B-score is -25.9 (active).

Take `CC(C)NC(=O)NC(=O)CSc1nnc(-c2ccccc2F)n1N`: the B-score result was “inactive”.

Regarding `S=c1nc2ccccc2c2nc(-c3cccnc3)[nH]n12`, the B-score entry is “inactive”.

Regarding `O=C(CSc1ccccn1)N1CCN(S(=O)(=O)c2ccc(Cl)cc2)CC1`, the B-score result was “inactive”.

`Nc1c(Cl)cc(-c2csc(N3CCCC3c3nc4cc(Cl)c(Cl)cc4n3CCOCCO)n2)cc1Cl` (centres undefined): the B-score result was “inactive”.

As to `COc1ccc(N=C2C=CC(=O)O2)cc1`, the B-score entry was “inactive”.

On to `CCCCNCc1ccc(SC)cc1`, for which the B-score result is “inactive”.

On to `Cc1ccc(S(=O)(=O)Nc2nc(C)cc(-n3nc(C)cc3C)n2)cc1`, for which the B-score entry was “inactive”.

As for `O=C(CN1CCN(S(=O)(=O)c2cccc(Cl)c2)CC1)N1CCCCC1`, the B-score entry is “inactive”.

Consider `O=C(NCc1ccco1)C1CCCN(S(=O)(=O)c2cnc[nH]2)C1` (centres undefined), for which the B-score is -16.8 (active).

In the case of `Nc1ccc2c(c1)C(=Cc1cccnc1)c1ccccc1-2`, the B-score entry was “inactive”.

`Cc1ccc(NS(=O)(=O)c2ccc3c(c2)oc(=O)n3C)c(C)c1`: the B-score entry is “inactive”.

On to `O=C(CCNC(=O)c1ccc([N+](=O)[O-])cc1)NC1CCCCC1`, for which the B-score result was “inactive”.

`O=C(NCCN1CCOCC1)c1cccc(S(=O)(=O)Nc2ccc(F)cc2)c1`: the B-score entry is “inactive”.

Take `COc1cc(NC(=O)c2ccccc2)c(OC)cc1NC(=O)Cc1ccccc1`: the B-score result was “inactive”.

In the case of `CC(C[N+](C)(C)C)OC(N)=O` (centres undefined), the B-score result is “inactive”.

On to `CCOC(=O)c1cc(NC(=O)c2ccc(Cl)cc2)c(=O)oc1-c1ccccc1`, for which the B-score result was “inactive”.

Turning to `CCN(CCCCOC(=O)c1ccc(OC)c(OC)c1)C(C)Cc1ccc(OC)cc1` (centres undefined), the B-score was -9 (active).

With `O=C(OCC(=O)N1CCN(C(=O)c2ccco2)CC1)c1cccc(O)c1`, the B-score entry was “inactive”.

For `CCN(CC)S(=O)(=O)c1ccc(NC(=O)c2cccnc2Cl)c(NC(=O)c2cccnc2Cl)c1`, the B-score was -8.41 (active).

For `Cc1ccccc1OCCC(=O)OCC(=O)NCCc1ccc(S(N)(=O)=O)cc1`, the B-score result was “inactive”.

`Cc1cc(C)c(-c2c(O)c3ccccc3n(C)c2=O)c(C)c1`: the B-score entry is “inactive”.

Regarding `NS(=O)(=O)c1ccc(NC(=O)COC(=O)c2c3c(nc4ccccc24)/C(=C\c2ccc4c(c2)OCO4)CCC3)cc1`, the B-score result is “inactive”.

Turning to `FC(F)(F)c1cccc(NC(=S)Nc2cccc(Cl)c2)c1`, the B-score was -5.69 (active).

As to `C#CCOCCOCCOCCNc1nc(N2CCN(C(=O)C(Cc3ccc(O)cc3)n3cc(C(N)CC(C)C)nn3)CC2)nc(N2CCN(C(=O)C(Cc3ccc(O)cc3)n3cc(C(N)C(C)CC)nn3)CC2)n1` (centres undefined), the B-score entry is “inactive”.

For `COc1ccc(Cl)cc1NC(=O)Cn1nc(-c2ccc(C)cc2)n(C)c1=S`, the B-score result was “inactive”.

Consider `CC1C(=O)NC(=O)C1c1ccccc1` (centres undefined), for which the B-score entry was “inactive”.

As to `Nn1c(SCC(=O)NC2CCCc3ccccc32)nnc1C1CC1` (centres undefined), the B-score result was “inactive”.

As to `Cn1nccc1NS(=O)(=O)c1ccc(F)cc1`, the B-score result is “inactive”.

As to `COc1ccc(NC(=S)Nc2ccc(S(N)(=O)=O)cc2)c(C)c1`, the B-score was -4.58 (active).

On to `COc1ccc(S(=O)(=O)N2CCCCCC2)cc1C(=O)N(C)Cc1cccc(OC)c1OC`, for which the B-score was -5.67 (active).

`CCCOC(=O)CC1C(=O)NCCN1Cc1ccc(F)cc1` (centres undefined): the B-score entry is “inactive”.

In the case of `COC(=O)/C=C\C(=O)Nc1cccc([N+](=O)[O-])c1`, the B-score is -4.72 (active).

As to `Nc1ncnc2c1cnn2C1CC(O)C(CO)O1` (centres undefined), the B-score entry is “inactive”.

`COc1ccc(CCCc2nnc(SCc3nc4ccccc4c(=O)[nH]3)n2C)cc1`: the B-score result is “inactive”.

Take `CCN(CC)CCOc1ccc2c(c1)C(=NNC(=O)c1ccccn1)c1cc(OCCN(CC)CC)ccc1-2`: the B-score result was “inactive”.

As for `CC(Sc1nnnn1C1CCCCC1)C(=O)O` (centres undefined), the B-score result is “inactive”.

Consider `O=C(NCCN1CCCC(O)C1)c1cc(COc2c(F)cccc2F)on1` (centres undefined), for which the B-score entry is “inactive”.

With `CCn1c(COc2ccccc2)nnc1SCC(=O)Nc1ccc2c(c1)OCCO2`, the B-score was -32.9 (active).

For `Cc1cccc(CC(=O)Nc2c3c(nn2-c2cccc(Cl)c2)CS(=O)C3)c1` (centres undefined), the B-score result was “inactive”.

For `COc1ccc(NC(=O)C2C3C=CC(C3)C2C(=O)NCc2ccccn2)c(OC)c1` (centres undefined), the B-score entry was “inactive”.

With `Cc1cc(C)c2c(c1)cc(C)c1nnc(SCC(=O)Nc3cc(C)on3)n12`, the B-score entry was “inactive”.
